High-throughput results: PubChem, Broad Institute
The entries come from a sample that favours hits as a whole.
CD40 NFkB inh – CD40 pathway inhibition in BL2 cells; inhibition, % at 10 µM; 0.94% of 83,000 active; AID 1053188; BL2 NF-kB luciferase reporter, CD40L-induced, 4 h;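 active means mean inhibition of at least 50% with a set share of replicates also reaching that level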;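 further: 0% = neutral control wells and 100% = IKK inhibitor VII at 50 µM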
* marks the source's active call; other numbers are inactive results; [ ] = remark or other dose.

`Cc1c(C#N)c(N)nc(Cl)c1C#N` gave CD40 NFkB inh 3.
CC(=O)NCCc1ccc(C(=O)COC(=O)C2CCCCC2)cc1 was read as CD40 NFkB inh 54*.
`C[C@@H]1CN([C@@H](C)CO)C(=O)c2c(c3ccccc3n2C)-c2ccccc2CO[C@H]1CN(C)C(=O)Nc1ccccc1C(F)(F)F` gave CD40 NFkB inh 64*[25 µM].
`O=C(CN1CCC(C(=O)c2ccc3c(c2)OCCO3)CC1)NC1CCCC1` gave CD40 NFkB inh 16.
`O=C(NC1CCCC1)c1cc2nc(-c3ccccc3)cc(-c3ccccc3)n2n1` gave CD40 NFkB inh 9.
Clc1nc(CN2CCCCC2)nc2sc3c(c12)CCCC3 was read as CD40 NFkB inh 55*.
O=C1C=CC(=O)C2=C1C1c3ccccc3C2c2ccccc21 was read as CD40 NFkB inh 59*[25 µM].
Screening CN1C(=O)c2ccccc2C(O)c2ccccc21 (stereo not given) returned CD40 NFkB inh 15.
For CCCN(C)C[C@H]1OCc2cnnn2CCCC(=O)N([C@H](C)CO)C[C@H]1C the results were CD40 NFkB inh 1[25 µM].
For COc1cccc(C#Cc2ccc([C@@H]3[C@@H](C#N)N(C(=O)c4ccccn4)[C@H]3CO)cc2)c1 the results were CD40 NFkB inh -23[25 µM].
For Cc1cccc(S(=O)(=O)N2C[C@@H]3[C@H](c4ccccc42)[C@H](CO)N3CC2CCCC2)c1 the results were CD40 NFkB inh 27[25 µM].
`CC(C)OCCCNC(=O)c1ccncc1` gave CD40 NFkB inh 9.
`CCS(=O)(=O)N1[C@H](C#N)[C@@H](c2ccc(C#Cc3ccccc3F)cc2)[C@H]1CO` gave CD40 NFkB inh -13[25 µM].
CCCNC(=O)[C@@H]1[C@@H](CO)[C@@H]2Cn3c(ccc(-c4cncnc4)c3=O)[C@@H]2N1C(=O)c1ccccc1F was read as CD40 NFkB inh -6[25 µM].
Screening N#Cc1ccc(-c2ccc(C3[C@@H]4CN(C(=O)C5CCC5)C[C@H]3N4)cc2)cc1 (stereo not given in full) returned CD40 NFkB inh 44.
For Cc1noc(C)c1S(=O)(=O)N(C)C[C@@H]1OCc2ccccc2-c2c(n(C)c3ccccc23)C(=O)N([C@H](C)CO)C[C@H]1C the results were CD40 NFkB inh 45[25 µM].
O=C(O)c1cc(-c2ccccc2)nc2ccccc12 was read as CD40 NFkB inh -4.
For COc1ccc(NC(=O)c2ccc(OCC3CCCO3)cc2)cc1OC (stereo not given) the results were CD40 NFkB inh -28.
`NC1=NN=C(c2ccc3c(c2)OCCO3)CS1` gave CD40 NFkB inh 52*.
`Cc1c(C(=O)NCCc2ccccc2)oc2ccc(S(=O)(=O)N3CCOCC3)cc12` gave CD40 NFkB inh -16.
COc1cccc(S(=O)(=O)N(C)C[C@@H]2OCc3ccccc3-c3c(n(C)c4ccccc34)C(=O)N([C@H](C)CO)C[C@H]2C)c1 was read as CD40 NFkB inh 64*[25 µM].
For O=C(Nc1ccccc1F)N1C[C@@H]2N[C@H](C1)C2c1ccc(/C=C/c2ccccc2)cc1 (stereo not given in full) the results were CD40 NFkB inh 53*.
Screening C[C@@H]1CCCCO[C@H](CN(C)Cc2ccc(Cl)c(Cl)c2)[C@@H](C)CN([C@H](C)CO)C(=O)c2cc(NS(=O)(=O)c3cccs3)ccc2O1 returned CD40 NFkB inh 31[25 µM].
`O=C(c1ccccc1F)N1C[C@@H]2[C@H](c3ccccc31)[C@@H](CO)N2Cc1ccc2c(c1)OCO2` gave CD40 NFkB inh 15[25 µM].
CNC[C@H]1Oc2c(cccc2N(C)C)C(=O)N(C)C[C@@H]1C was read as CD40 NFkB inh -3.
Screening O=C(C1CCCC1)N1[C@H](CO)[C@@H]2c3ccccc3NC[C@@H]21 returned CD40 NFkB inh 5.
O=C1C[C@H](c2ccccc2)C(=O)N[C@H](c2ccccc2)C/C=C\C[C@H](c2ccccc2)N1 was read as CD40 NFkB inh 9[25 µM].
Screening CC(=O)N1C2CN(CC(F)(F)F)CC1C2c1ccc(Br)cc1 (stereo not given) returned CD40 NFkB inh 8.
OC(COc1ccc2ccccc2c1)CN1CCCC1 (stereo not given) was read as CD40 NFkB inh -36.
